Assay outcomes: PubChem BioAssay, National Center for Advancing Translational Sciences (NCATS)
RORgamma inh: blocks mouse ROR gamma transcriptional activity; Drosophila S2 Gal4-RORgamma UAS-luciferase reporter, 20 h; Potency, µM (series often up to 53.6 µM), inactives show at the highest dose activity change, negative = inhibition, actives largely listed as inhibitors; 310,000 compounds, 5.4% hits; AID 2551; also: % is scaled to controls: 0 for no effect and ±100 for the full control effect; nearly all actives have a fitted effect of over 60% in size
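Using a luciferase readout, inhibitors were identified by reduced reporter activity in Drosophila cells coexpressing a copper-inducible Gal4–ROR gamma fusion and UAS-driven Photinus luciferase, incubated 20 hr after 700 uM copper sulfate.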
ClpP mod: qHTS Assay for Activators of ClpP; ATP-dependent Clp protease proteolytic subunit (Bacillus subtilis (strain 168)), P80244; purified B. subtilis ClpP, FRET peptide cleavage, 20 min; Potency, µM (series often up to 57.5 µM), inactives show at the highest dose activity change, negative = active; 340,000 compounds, 1.9% hits; AID 651965, 2013; active = well fitted falling curve with a large enough effect; inconclusive = small, poorly fitted or top-dose-only effect; inactive = no such curve, though single readings can be large or run the other way; also: the source files actives as falling curves though it sought activators and does not explain the sign; nearly all actives have a fitted effect of over 65% in size
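ClpP 10 microg/mL final, pH 8 Tris/KCl buffer with BSA, glycerol, Tween-20; compound pinned in; FRET-FV substrate; RT 20 min; Ex320/Em430; ΔFRET vs ADEP 5.8 microM, DMSO, no enzyme.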
VP16 counter: Gal4-VP16 reporter inhibition counter-screen; Drosophila S2 Gal4-VP16 UAS-luciferase, luminescence, 20 h; Potency, µM (highest dose often 53.6 µM), for the others: at the highest dose activity, negative = inhibition, actives largely listed as inhibitors; 310,000 compounds, 3.5% hits; AID 2546;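 also: Gal4-VP16 expression switched on by copper sulfate through the metallothionein promoter; % is scaled to controls: 0 for no effect and ±100 for the full control effect; nearly all actives have a fitted effect of over 50% in size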
Sfp inh: blocks B. subtilis Sfp PPTase activity. Biochemical Sfp PPTase activity, qHTS. Potency, µM, without a hit: largest response in the series, negative = inhibition, actives largely listed as inhibitors. 310,000 compounds, 3.5% hits;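 also: the enzyme is Sfp with the accession as filed and its product quenches rhodamine fluorescence; 0% = enzyme reaction without inhibitor and -100% = no enzyme wells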
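Step 1, compound plus 15 nM Sfp-PPTase, 15 min, room temperature. Step 2, add rhodamine-CoA (5 uM) and BHQ-2-YbbR (12.5 uM). Step 3, read 525/598 nm fluorescence at 0 and 30 min.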
Epigenetic reg: regulators of epigenetic silencing causing reporter derepression in mouse cells; murine LDR cells, GFP reporter derepression, 30 h; Potency, µM (top dose mostly 53.9 µM), for the others: top-dose GFP activation, hits mostly activators; 280,000 compounds, 0.2% hits; also: % of control where 0% means no effect; nearly all actives have a fitted effect of over 60% in size
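Murine LDR cells carrying a silenced, genomically integrated CMV-driven GFP reporter were exposed to compound for 30 hours at 37 C. After PBS washes, GFP-positive cells (20–120 um objects) were counted by laser-scanning microplate cytometry.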
PINK1 modulator: PINK1 expression modulation; PINK1 immunofluorescence, high-content cytometry, 24 h; Potency, µM (highest dose often 76.6 µM), inactives show at the top dose activation (PINK1 increase), most hits filed as activators; 410,000 compounds, 0.2% hits; AID 624263; active = well fitted activation curve with a large enough effect; inconclusive = small, poorly fitted or top-dose-only effect; cell line not stated here; also: % of control where 0% means no effect; nearly all actives have a fitted effect of over 65% in size
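Stable cell line, 250 cells/well, 12 h attachment; compounds pinned at 5 concentrations, 24 h; CCCP control. Fixed with nuclear dye, primary antibodies 12 h at 10 degrees C, secondary plus cell stain; laser-scanning cytometer read.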
* marks the source's active call; other numbers are inactive results; ! = repeats disagree; [ ] = remark or other dose. Hits are enriched below; roughly 8.1% of the tested compounds scored in any of these assays. Unless noted, calls follow the shape of the dose curve; as a rule, active = well fitted curve in the direction sought with a large enough effect; inconclusive = small, poorly fitted or top-dose-only effect, or another doubt; inactive = no such curve, though single readings can be large; an effect the other way counts as inactive or inconclusive. Potency is read from the fitted curve at half-maximal effect.

Screening CCOc1cc(NC(=S)NCC2CCCO2)c(OCC)cc1NC(=O)C1CC1 (stereo unspecified) returned RORgamma inh 11.2µM*, ClpP mod 1.3%, VP16 counter 9.8%, Sfp inh 7.6%, Epigenetic reg -4.7% and PINK1 modulator 1.0%.
`Fc1ccc(NC(=S)NCc2ccc3c(c2)OCO3)cc1` gave RORgamma inh 11.2µM*, ClpP mod -6.6%, VP16 counter inconclusive, Sfp inh 17.7%, Epigenetic reg 1.1% and PINK1 modulator 0.5%.
CC(=O)N1CCN(c2ccc(NC(=S)NC(=O)/C=C/c3ccccc3)cc2)CC1 was read as RORgamma inh -32.9%, VP16 counter -2.3%, Sfp inh -0.6% and Epigenetic reg 1.0%.
Screening Cc1cccc(NC(=O)COc2ccc(Br)cc2/C=N/O)c1 returned RORgamma inh 5.62µM*, ClpP mod -1.5%, VP16 counter 5.01µM*, Sfp inh inconclusive, Epigenetic reg 0.9% and PINK1 modulator 1.4%.
`Cc1cc(N/N=C/c2cccc(Cl)c2)nc(-n2nc(C)cc2C)n1` gave RORgamma inh 0.0708µM*, ClpP mod -1.5%, VP16 counter 1.26µM*, Sfp inh 15.9%, Epigenetic reg 2.1% and PINK1 modulator 12.3%.
For O=C(N/N=C/c1ccc(-c2ccccc2C(=O)O)o1)c1cccs1 the results were RORgamma inh -31.5%, VP16 counter 2.9%, Sfp inh 50.1µM*, Epigenetic reg 1.0% and PINK1 modulator 0.5%.
For NC(=O)c1c(C(F)(F)F)cc(-c2ccccc2)nc1NCCO the results were RORgamma inh 24.9%, ClpP mod 22.4µM*, VP16 counter -3.5%, Sfp inh 15.5%, Epigenetic reg -1.1% and PINK1 modulator 0.4%.
Cc1ccc(C)c(S(=O)(=O)C(C#N)c2nc3ccccc3nc2N2CCCC2)c1 (stereo unspecified) was read as RORgamma inh -22.3%, ClpP mod -1.3%, VP16 counter 5.7%, Sfp inh 44.7µM*, Epigenetic reg inconclusive and PINK1 modulator inconclusive.
COc1ccc(NC(=O)C(C)N(C)Cc2ccc3ccccc3c2)cc1 (stereo unspecified) was read as RORgamma inh inconclusive, VP16 counter -10.0%, Sfp inh -14.6% and PINK1 modulator 2.0%.
`CCOc1cc(NC(=S)NCCCN2CCOCC2)c(OCC)cc1NC(=O)c1cccc(C)c1` gave RORgamma inh -15.8%, ClpP mod -2.6%, VP16 counter -3.9%, Sfp inh 16.1%, Epigenetic reg 2.6% and PINK1 modulator 0.2%.
Screening Nc1c(C(=O)Nc2ccc(Br)cc2)sc2nc(-c3ccncc3)ccc12 returned ClpP mod 3.5%, Epigenetic reg inconclusive and PINK1 modulator 4.0%.
Screening COc1ccc(OCc2n(CC(=O)OC3CC(C)CCC3C(C)C)c3ccccc3[n+]2C)cc1 (stereo unspecified) returned RORgamma inh inconclusive, ClpP mod 2.9%, VP16 counter inconclusive, Sfp inh 35.5µM*, Epigenetic reg -3.8% and PINK1 modulator -2.0%.
For CNS(=O)(=O)c1cn(CC(=O)Nc2ccc(C(C)=O)cc2)cc1S(=O)(=O)NC the results were ClpP mod 0.6%, Epigenetic reg 1.6% and PINK1 modulator -1.1%.
Screening COc1cc(/C=N/NC(=O)c2cccc(N3CCCC3=O)c2)ccc1O returned RORgamma inh -39.0%, VP16 counter -27.7%, Sfp inh 4.9% and PINK1 modulator 1.9%.
`Cc1ccsc1/C=N\NC(=O)Cn1nnc2ccccc21` gave RORgamma inh 14.1µM*, ClpP mod -5.0%, VP16 counter inconclusive, Sfp inh 15.2%, Epigenetic reg 2.3% and PINK1 modulator 0.3%.
For O=C(CSc1nnc(-c2ccccc2O)o1)N1CCc2ccccc2C1 the results were RORgamma inh 10µM*, ClpP mod -2.7%, VP16 counter inconclusive, Sfp inh 5.4%, Epigenetic reg -7.7% and PINK1 modulator 4.0%[38.3 µM].
For O=C(Nc1ccc(Cl)cc1)Nc1ccccc1C(=O)O the results were RORgamma inh 7.08µM*, VP16 counter 11.2µM*, Sfp inh 37.6%, Epigenetic reg -3.8% and PINK1 modulator -1.4%.
CC(C)(C)c1cc(C(=O)NNC(=O)Nc2ccccc2)n(Cc2ccccc2)n1 was read as RORgamma inh 0.0631µM*, ClpP mod 0.9%, VP16 counter -40.0%, Sfp inh 20.7%, Epigenetic reg 0.0% and PINK1 modulator 3.3%.
Screening Cc1cccc2c(=O)cc(CSc3ccccc3NC(=O)c3cccc(Cl)c3)[nH]c12 returned ClpP mod 0.3%, Epigenetic reg 1.2% and PINK1 modulator 4.1%.
For Fc1ccc(N/N=C/c2ccc(N3CCOCC3)cc2)c(F)c1 the results were RORgamma inh 18.1%, ClpP mod 35.5µM*, VP16 counter 19.2%, Sfp inh 4.5%, Epigenetic reg -2.2% and PINK1 modulator 2.2%.
For O=c1c(-c2cc(F)cc(F)c2)nc2cnc(N3CCNCC3)nc2n1Cc1ccc(F)cc1 the results were RORgamma inh 3.16µM*, VP16 counter 4.47µM*, Sfp inh 17.8µM* and PINK1 modulator 3.1%.
For Cc1ccc(CNC(=O)Cn2ccn(-c3ccc(F)cc3)c(=O)c2=O)cc1 the results were ClpP mod -18.0%, Epigenetic reg 0.8% and PINK1 modulator -0.2%.
For c1ccc2c(C3=NNC(=NC4CCCCC4)SC3)c[nH]c2c1 the results were RORgamma inh 8.5%[10 µM], ClpP mod -0.2%, VP16 counter -7.3%, Sfp inh -9.6%, Epigenetic reg 1.0% and PINK1 modulator 11.1%.
Cc1ccccc1-c1noc(CSc2nc(-c3ccc(F)cc3)cc(=O)[nH]2)n1 was read as ClpP mod -2.8%, Epigenetic reg -6.9% and PINK1 modulator 1.0%.
Screening N#Cc1c(-c2cccs2)cc(-c2ccccn2)nc1N returned RORgamma inh inconclusive, ClpP mod 12.6µM*, VP16 counter 7.94µM*, Sfp inh 10.1%, Epigenetic reg inconclusive and PINK1 modulator 4.6%.
`CC(=O)c1cccc(NC(=O)c2nc(-c3ccccc3)n(-c3cccc(Cl)c3)n2)c1` gave ClpP mod -1.7%, Epigenetic reg 0.6% and PINK1 modulator -0.5%.
CCCN1CCN(c2cc3c(cc2F)c(=O)c(S(=O)(=O)c2ccc(CC)cc2)cn3CC)CC1 was read as ClpP mod inconclusive, Epigenetic reg -0.4% and PINK1 modulator 7.4%.
For Cc1nc(C)c(CC(=O)N2CCOc3ccc(CN4CCOCC4)cc3C2)s1 the results were PINK1 modulator -0.5%.
